In the library only some 0.51% were active in any assay of this set; here they are far more common.
E coli growth-1: E. coli growth inhibition; Escherichia coli growth, OD600, 23 h; stronger effect = lower value; OD600 absorbance (concentration not given with the values); 330,000 tested, 0.21% active; AID 1053175;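 active means OD600 absorbance below the run mean of sample wells minus 3.6 SD, in any replicate, cut at about 0.56 in these data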
phage Ecoli inh: E. coli growth loss with phage present; growth absorbance; inhibition, % at 11.9 µM; 360,000 tested, 0.26% active; in the data active means inhibition above about 11%
AddAB inh: less growth of phage-infected E. coli with AddAB; E. coli expressing H. pylori AddAB, absorbance growth; inhibition, % at 11.9 µM; 330,000 tested, 0.29% active; in the data active means inhibition above about 12%;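 further: 0% = vehicle wells of infected cells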
Tat transport: blocks Tat-dependent protein export in E. coli. 340,000 tested, 0.036% active. E. coli MC4100 TorA-mCherry Tat export, fluorescence. inhibition, % at 10 µM;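 active means mean replicate inhibition at least 50% and at least half of replicates individually reaching 50%; inconclusive means only one of the two criteria met; inactive means neither criterion met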;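 further: exported cargo escapes ClpAP degradation while cytoplasmic cargo is degraded and loses fluorescence; 0% = median of neutral control wells and 100% = median of NaSCN control wells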
E coli growth-2: bacterial growth inhibition, counter-screen for AddAB inhibitors. E. coli V3065 growth, OD600 absorbance, 18 h. inhibition, % at 11.9 µM. 330,000 tested, 0.27% active. AID 449728;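 active means inhibition above the campaign's mean inhibition across all tested compounds plus 3 SD, cut at about 9.9% in these data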;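 further: uninfected addAB+ strain grown without phage in ampicillin broth; 0% = DMSO wells and 100% = ciprofloxacin 0.95 µg/ml wells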
pCIP destab: p/CIP protein destabilization; AID 1984; decrease of EGFP signal, % at 10 µM; Q05BA5; F442A p/CIP-EGFP cells, EGFP fluorescence, 16 h; 290,000 tested, 0.01% active;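 active means EGFP signal decrease of at least 30% at 10 µM or well 3 SD below plate mean, unless failing retest; inactive means the rest, including hits failing retest or dose response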
Target sequence (Q05BA5 1-1403): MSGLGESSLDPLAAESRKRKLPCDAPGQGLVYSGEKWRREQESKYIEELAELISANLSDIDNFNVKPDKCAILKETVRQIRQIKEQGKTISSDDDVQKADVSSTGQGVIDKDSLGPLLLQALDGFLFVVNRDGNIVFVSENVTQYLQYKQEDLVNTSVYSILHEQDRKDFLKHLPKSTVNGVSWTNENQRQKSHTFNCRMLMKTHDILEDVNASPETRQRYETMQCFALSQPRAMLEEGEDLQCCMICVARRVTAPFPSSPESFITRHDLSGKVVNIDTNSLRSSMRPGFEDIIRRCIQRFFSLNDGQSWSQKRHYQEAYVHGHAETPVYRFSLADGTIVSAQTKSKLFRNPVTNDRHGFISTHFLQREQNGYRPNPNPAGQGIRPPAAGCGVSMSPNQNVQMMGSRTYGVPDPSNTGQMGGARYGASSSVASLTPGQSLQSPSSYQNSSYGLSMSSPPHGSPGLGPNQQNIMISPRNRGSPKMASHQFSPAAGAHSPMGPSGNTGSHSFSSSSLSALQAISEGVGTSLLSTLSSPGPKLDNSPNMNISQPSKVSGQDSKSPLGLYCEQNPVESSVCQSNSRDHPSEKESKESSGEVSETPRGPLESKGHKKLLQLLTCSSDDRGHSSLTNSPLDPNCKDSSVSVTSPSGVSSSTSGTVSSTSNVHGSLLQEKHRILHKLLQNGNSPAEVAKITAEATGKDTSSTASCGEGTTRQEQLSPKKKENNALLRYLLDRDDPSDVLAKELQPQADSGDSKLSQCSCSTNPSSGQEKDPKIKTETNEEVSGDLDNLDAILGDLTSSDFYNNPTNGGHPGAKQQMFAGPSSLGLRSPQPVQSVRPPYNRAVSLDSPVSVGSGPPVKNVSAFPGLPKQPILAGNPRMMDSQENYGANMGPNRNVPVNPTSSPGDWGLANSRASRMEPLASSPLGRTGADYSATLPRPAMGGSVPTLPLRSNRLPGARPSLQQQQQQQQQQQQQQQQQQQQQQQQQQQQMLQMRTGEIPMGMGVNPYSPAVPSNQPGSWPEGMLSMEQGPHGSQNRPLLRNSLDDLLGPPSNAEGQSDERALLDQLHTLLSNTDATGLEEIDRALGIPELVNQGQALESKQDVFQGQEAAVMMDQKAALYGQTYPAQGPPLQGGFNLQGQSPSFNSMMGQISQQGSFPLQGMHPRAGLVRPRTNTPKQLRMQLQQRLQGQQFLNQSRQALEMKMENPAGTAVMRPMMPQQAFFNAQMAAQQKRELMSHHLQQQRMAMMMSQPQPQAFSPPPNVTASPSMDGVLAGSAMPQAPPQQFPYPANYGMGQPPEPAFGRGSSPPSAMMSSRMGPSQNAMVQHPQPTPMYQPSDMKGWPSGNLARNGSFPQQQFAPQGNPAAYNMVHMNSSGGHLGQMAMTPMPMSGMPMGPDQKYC
RecBCD conf: growth loss of phage-infected V66 E. coli, RecBCD confirmation screen. shares compounds with phage Ecoli inh. inhibition, % at 11.9 µM. 890 tested, 45% active. E. coli V66 + T4 2- phage, growth OD;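 active means mean inhibition over triplicates exceeding the hit threshold derived in the original primary screen, cut at about 11% in these data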
Ecoli viability: inhibits E. coli viability, flagging RecBCD hits as nonselective; shares compounds with phage Ecoli inh; absorbance (OD) growth; inhibition, % at 11.9 µM; 890 tested, 29% active; AID 651983; in the data active means inhibition above about 20%;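 further: E. coli strain V66 grown with compound alone and no phage infection; 0% = bacteria with DMSO vehicle only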
AddAB phage OD: growth loss of phage-infected AddAB E. coli, RecBCD counter-screen; shares compounds with phage Ecoli inh; E. coli expressing H. pylori AddAB + T4 phage, OD growth; gene 2 mutant T4, recBCD-deleted host; inhibition, % at 11.9 µM; 890 tested, 45% active;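 active means mean inhibition above the solvent-only control wells' mean plus 3 SD, cut at about 22% in these data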;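 further: higher means less bacterial growth from phage killing when AddAB is blocked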
Numbers without * were called inactive; ? = inconclusive; . = not tested or not shown; ! = a repeat was not active.

SMILES	E coli growth-1	phage Ecoli inh	AddAB inh	Tat transport	E coli growth-2	pCIP destab	RecBCD conf	Ecoli viability	AddAB phage OD
Cn1nc(C(=O)NCC(=O)Nc2ccc(F)c(F)c2)ccc1=O	.	11*	.	.	.	.	0	-1	-3
Cc1[nH]n(-c2ccccc2)c(=O)c1C=Nc1ccc(S(=O)(=O)Nc2nccs2)cc1	0.65	15*	8	18	7	2	7	4	26*
O=S1(=O)C[C@H](N2CCOCC2)[C@@H](COCc2ccccc2)N1	.	3	.	.	.	.	.	.	.
CC(=O)NC(c1ccc(Cl)cc1Cl)c1ccc2cccnc2c1O (stereo unspecified)	.	24*	.	-19	.	-11	17*	20*	21
CCOc1ccc(C=O)cc1CN1CCCCC1	0.74	3	3	-4	-5	5	.	.	.
COc1ccc(OCc2cc(C(=O)N(C)C3CCOC3)no2)c(Cl)c1 (stereo unspecified)	0.65	2	2	-8	0	-18	.	.	.
COc1ccccc1/C=N/OC(=O)c1ccc(C)cc1	.	4	0	-3	0	3	.	.	.
COc1ccc(Cc2noc(CN(C)CC3(N4CCOCC4)CCCCC3)n2)cc1OC	0.68	94*	2	2	5	3	0	0	2
Cc1ccc(/C=N/NC(=O)C(C)Oc2cccc3ccccc23)o1 (stereo unspecified)	.	0	1	16	1	-2	.	.	.
CCCCNC(=O)NCC(=O)Nc1ccc(F)c(F)c1	0.69	1	-2	11	-2	1	.	.	.
OCC1CCCN(C2CCN(Cc3nc(Cc4cccc(C(F)(F)F)c4)no3)CC2)C1 (stereo unspecified)	0.69	3	0	0	-1	1	.	.	.
O=C(CSc1nnc(NC(=O)c2ccccc2F)s1)NCc1ccc(F)cc1	0.75	2	1	2	0	-2	.	.	.
COc1ccc(N/N=C/c2c(C(=O)O)ccc3ccccc23)cc1	.	11*	11	-5	16*	-16	3	7	6
CC(C)C[C@H]1CNC(=S)N1C[C@H]1CCCN1C[C@H](Cc1ccccc1)N1C[C@H](Cc2ccc(O)cc2)N(CC2CCCCC2)C1=S	.	12*	.	.	.	.	2	-1	3
Cc1ccc(CNC(=O)C(=O)NCC2OCCN2C(=O)c2ccc3c(c2)OCO3)cc1 (stereo unspecified)	0.69	1	-1	-8	1	-6	.	.	.
CCOC(=O)N1CCC(NC(=O)c2ccc3nc4ccccc4c(=O)n3c2)CC1	0.66	.	.	.	.	-20	.	.	.
CCc1ccc(/C=C/C(=O)c2cc(Br)ccc(=O)c2O)cc1	0.69	14*	3	-5	3	-17	10	12	-1
O=C(O)c1ccc(S(=O)(=O)/N=C2\C=C(Nc3ccccc3F)C(=O)c3ccccc32)cc1	0.62	13*	9	-13	2	-1	5	6	12
Clc1cc2cccnc2c2ccccc12	0.68	2	3	4	2	16	.	.	.
O=C(NCCS(=O)(=O)NCc1cccnc1)c1ccccc1	0.64	2	2	4	2	.	.	.	.
O=c1c(O)c(-c2ccccc2)oc2ccccc12	.	10	.	0	.	.	.	.	.
Cc1cc(C)n(-c2cc(C(=O)O)cc(C(=O)O)c2)n1	0.69	3	3	-18	1	-5	.	.	.
COc1ccc(Cl)cc1-c1cc(C(=O)NCc2cccs2)[nH]n1	.	0	.	.	.	.	.	.	.
Cc1c(C(=O)NNC(=O)c2ccccc2O)oc2ccccc12	.	13*	.	.	.	.	6	8	8
O=C(N/N=C/c1sc2ccccc2c1O)c1cccc2ccccc12	.	13*	6	-3	-1	-7	5	11	7
SMILES	E coli growth-1	phage Ecoli inh	AddAB inh	Tat transport	E coli growth-2	pCIP destab	RecBCD conf	Ecoli viability	AddAB phage OD
COc1cc(/C=N/NC(=O)c2ccncc2)ccc1O	.	100*!	-2	-9	-3	1	-2	-1	-1
O=C(O)CCN1C(=O)c2ccc(Oc3ccc([N+](=O)[O-])cc3)cc2C1=O	0.61	3	3	7	1	4	.	.	.
COc1ccccc1CN(C)CC(=O)Nc1ccc(Cl)cc1C(F)(F)F	0.71	-1	-3	10	-9	-9	.	.	.
CCc1noc(C)c1C(=O)OCC(=O)Nc1ccc2c(c1)OCO2	0.68	12*	2	-4	-1	.	2	2	-1
CC(C)CCNC(=S)Nc1ccc(Br)cc1	0.59	11*	9	11	8	2	4	5	12
CCN(CC)c1ccc(C(NC(=O)C(C)C)c2ccc3cccnc3c2O)cc1 (stereo unspecified)	.	21*	.	.	.	.	8	9	16
CCOC(=O)c1c[nH]c2c([N+](=O)[O-])cc(OC)cc2c1=O	0.45*	12*	.	-2	.	.	6	10	44*
CCN(CC)c1ccc2cc(-c3nc4ccccc4[nH]3)c(=O)oc2c1	0.67	.	0	2	0	-335	.	.	.
Cc1ccc(S(=O)(=O)Nc2cc(Cl)c(O)c3ncccc23)cc1	.	12*	11	-1	11*	-18	5	9	9
CCOc1ccc(C2=Nc3ccccc3C(c3ccc(N4CCOCC4)cc3)=NN2)cc1	0.72	5	3	6	-1	-9	.	.	.
Cc1ccc2c(Cl)cc(Cl)c(O)c2n1	0.064*	13*	.	?	.	.	7	9	8
O=C(NCCCn1ccnc1)C(=O)NCC(c1ccco1)N1CCN(c2ccccc2)CC1 (stereo unspecified)	0.72	1	0	0	2	-4	.	.	.
Cc1nc2ccccc2cc1C(=O)NCc1ccccc1	0.67	-1	4	-1	1	.	.	.	.
Cc1[nH]nc(-c2cccnc2)c1N=NN(C)C	.	99*	.	142*	.	.	103*	104*	102*
Cc1cccc(NC(=O)COC(=O)c2c(-c3ccccc3)noc2C)c1	.	13*	.	.	.	.	-1	-1	-1
CCCC(=O)NC(c1cccc([N+](=O)[O-])c1)c1ccc2cccnc2c1O (stereo unspecified)	.	23*	.	.	.	.	16*	20*	26*
Oc1c(Cl)cc(Cl)c2cccnc12	0.071*	43*	.	5	.	-7	55*	62*	51*
Cn1cc(S(=O)(=O)N2CCC(C(N)=O)CC2)c(=O)n(C)c1=O	0.72	94*	1	-2	1	-7	0	1	-2
